Measured values published in PubChem BioAssay AID624063 (Southern Research Specialized Biocontainment Screening …, 2012).
Entries with a potency or affinity are not part of this list. The source made the active and inactive calls. How the calls were made is not given here.

Test: VEEV TC-83 cytopathic effect inhibitors, confirmation, cell-based, set 4 (AID 624063)
Details: VEEV TC-83 infected cells; series mostly up to 25 µM

Question: With `CCN1CCN(Cc2nc3ccccc3c(=O)n2-c2ccccc2F)CC1` as the compound, how does the outcome read?
Answer: The outcome was “inactive”.

Question: For `CC(C)(C)OC(=O)N1CCN(Cc2nc3ccc([N+](=O)[O-])cc3c(=O)n2-c2ccccc2F)CC1`, which outcome is on record?
Answer: The outcome was “inactive”.

Question: Which outcome does the source give for `CCN1CCN(Cc2nc3ccc(C(F)(F)F)cc3c(=O)n2-c2ccccc2F)CC1` here?
Answer: Its outcome is “inactive”.

Question: Which outcome does the source give for `O=C(NCc1ccco1)C1CCN(C(=O)c2cc3sccc3n2Cc2ccc(F)cc2)CC1` here?
Answer: The outcome was “inactive”.
